Laboratory results: ChEMBL document CHEMBL3988442, “University of Dundee, Small-Polar-MMV Screening Library” (2021)
The campaign covered roughly 48,000 compounds. About 13,000 (27%) showed an effect of 50% or more. Some of the results follow.

tested on: Wolbachia pipientis; assay: Anti-Wolbachia Cell-Based Screen; type: functional; parameters: scale not given: in the data most compounds retested in dose-response had high values; conditions: 5 µM

SMILES	Percent Effect [%]
CC(=O)Nc1nc(C(=O)N2CCCC2c2noc(C)n2)cs1 (stereo not given)	1.192
Cc1ccc(C(=O)N2CCC(O)(CN3CCc4ccccc4C3)C2)s1 (stereo not given)	99.66
COc1c(CNCc2ccnc(N3CCCC3)c2)c(C)nn1C	5.629
CCC(Nc1nc(CCN)nc2ccccc12)c1cc(C)ccn1 (stereo not given)	5.857
CC(NCCNS(=O)(=O)c1cccc(Cl)c1)C1CCOCC1 (stereo not given)	-16.43
Cc1cc(=O)n(CC(=O)NC(C)C)c(Nc2ccc(F)c(C)c2)n1	119.3
CN(Cc1ccc(F)cc1)CC1(O)CCN(C(=O)c2ccncc2)C1 (stereo not given)	120.1
O=C(CC1CC1)N1C[C@H]2CN(CC3CC3)C(=O)[C@H]2C1	-33.8
Cc1nc(NCc2nnc(C)n2C)c2c(CC(C)C)csc2n1	119.2
CN(Cc1ccc2c(c1)OCO2)C(=O)c1ccc(C2CCCO2)s1 (stereo not given)	-6.874
CC(C)(C)CNS(=O)(=O)C1CS(=O)(=O)c2ccccc21 (stereo not given)	-2.538
CC(C)C(=O)N1CCCC2(CCCN2CC2CCCC2)C1.O=C(O)C(F)(F)F (stereo not given)	4.18
Cc1cccc(CNC[C@H]2Cn3cc(-c4ccccc4)nc3CO2)n1	-23.05
Cc1cc(C(=O)NCc2ccccn2)no1	0.7911
CN(C)C(=O)[C@H]1CC[C@@H]2[C@@H](CCN2C(=O)N(C)C)O1	-14.11
CCc1cnc(N2CC[C@@H]3CN(C(=O)c4ccco4)CCO[C@@H]3C2)nc1	10.92
Cc1cccc(CN2CC[C@H]3OCC[C@@]3(C(=O)N3CCOCC3)C2)n1	83.3
O=C(c1ccccc1)C1CCN(c2cncc(-n3cccn3)n2)CC1	6.831
CC(c1ccon1)N(C)C(=O)C1CCN(C2CCCCC2)CC1 (stereo not given)	-1.584
CCCc1cc(CN(C)C2CCSCC2)n[nH]1	-21.94
Cc1occc1C(=O)N1CCO[C@H]2[C@H](OCc3ccccn3)CC[C@@H]21.O=C(O)C(F)(F)F	-3.941
Cc1nc(CN2C(=O)C[C@H]3[C@H]2CCN3C2CCOCC2)cs1.O=C(O)C(F)(F)F	-10.54
CC(C)(C)c1nnc2n1C(C(=O)N1CCCC1)CC2 (stereo not given)	107.6

SMILES	Percent Effect [%]
CN(C)c1ccc(C(=O)N2C[C@@H](CN3CCCCC3)[C@@H](CO)C2)cc1	-5.628
CCN(CC)C1(Cc2cc(-c3ccccn3)on2)COC1	-7.749
CCN1C(=O)CO[C@@H]2CN(C(=O)C3CCOCC3)C[C@H]21	7.95
Cn1cccc1C(CNC(=O)c1ccc(F)cc1F)N1CCCCCC1 (stereo not given)	2.493
Cc1nnc(N2CCC(CN(C)C(C)C)CC2)c(C#N)c1C	6.063
COc1cccc(NC(=O)NCC(Cc2cnn(C)c2)C(N)=O)c1 (stereo not given)	2.392
COc1cc(O)cc2c1C(=O)CC(c1ccc(O)cc1)O2 (stereo not given)	-2.59
O=C(N1CCOCC1)[C@@]12CCO[C@@H]1CCN(CC1CCCCC1)C2.O=C(O)C(F)(F)F	16.73
O=C(c1ccccc1OC1CCCC1)N1CCCC(n2cncn2)C1 (stereo not given)	131.9
Cc1cc(C2CCCN2CC(=O)N(CCC#N)c2ccccc2F)on1 (stereo not given)	6
Cc1nc(C)c(CC(=O)NCc2ccccc2F)s1	8.727
Cc1cccc(NCc2nn(C)c(=O)[nH]2)c1	-1.788
CC(C)c1nc(N2CCC(N3CCSCC3)CC2)c2cnn(C)c2n1	102.9
CN(C)C(=O)N1CC2(CCN(S(=O)(=O)C3CC3)CC2)c2ccccc21	-5.03
CN(c1ncc(C(=O)NCc2ccccc2)c(N)n1)C1CCCCC1	2.294
CN1CCC2(CCN(C(=O)c3ccccc3)CC2)C1	-23.98
CCOC(=O)c1sc2ccsc2c1CNC(=O)C(C)(C)C#N	61.27
Cc1ccc(C(=O)N2CCC3(CC2)CC(c2ccccc2)C(=O)N3)cn1.O=C(O)C(F)(F)F (stereo not given)	-11.02
C/C=C(\C)CN1C[C@@H](NC(=O)c2ccc(F)c(F)c2)C[C@H]1C(=O)NCC	-14.95
CC(=O)NCC(=O)N1CCOC2(CCCN(c3cccnc3)C2)C1.O=C(O)C(F)(F)F (stereo not given)	-5.55
O=C(CCc1ccccn1)N1CCCC1	132.5
Cc1c[nH]c(CN2CCOC(c3ccc(F)cc3)C2)c(C)c1=O (stereo not given)	1.733
Cn1cnnc1C1CCCN(C(=O)NCc2ccc3c(c2)OCO3)C1 (stereo not given)	-7.5

SMILES	Percent Effect [%]
O=C(CC1CN(Cc2ccccc2)CCO1)NC1CCCC1 (stereo not given)	4.16
Cn1nc2c(cc1=O)CN(CC(=O)NC1CCCCNC1=O)CC2 (stereo not given)	4.736
COC(=O)c1ccoc1CN(C)Cc1cc(OC)c(OC)cc1C	109.7
CN(C)C(=O)N1CC2(CCNCC2)c2cc(F)ccc21.O=C(O)C(F)(F)F	2.852
COCCC1(CNC(=O)NCC2CCCN(C)C2)CCCC1 (stereo not given)	2.707
Cc1cc(SC(C)(C)C)ccc1NCC(=O)NC(N)=O	1.645
Cc1cn2cc(C(=O)NC3CCCN(c4ncccn4)C3)ccc2n1 (stereo not given)	-3.56
Cc1cnc(N2CCn3c(CN4CCOCC4)nnc3C2)nc1.O=C(O)C(F)(F)F	-6.202
CC1(C)OCC(CNC(=O)c2cnn(-c3cccc(Cl)c3Cl)c2N)O1 (stereo not given)	190.2
CS(=O)(=O)N1C[C@@H]2CC[C@H](C1)N(Cc1ccc3nsnc3c1)C2	5.437
CCc1nnc(CN2CCC(N3CCN(CC)C3=O)CC2)o1	119.1
O=C(c1cccc(F)c1)N1C[C@@H](CN2CCCCC2)[C@@H](CO)C1	0.9976
Fc1ccc2[nH]c([C@H]3CCN(C4CCOCC4)C3)nc2c1	-0.03029
Cc1occc1C(=O)N1CCCC2(CCN(CCN3CCCC3)C2=O)C1.O=C(O)C(F)(F)F (stereo not given)	-1.514
COCCN1C(=O)CO[C@H]2CN(Cc3cccc(OC)c3F)C[C@@H]21	149.6
COCCn1cnnc1Cn1ccnc1-c1ccsc1	-0.8108
CC(=O)N1CC2(CCN(C(=O)N(C)C)CC2)c2cc(C)ccc21	1.573
O=C(Cn1ccc2ccccc21)NCc1cc(N2CCOCC2)ncn1	-2.844
Cc1csc(CN2C[C@@H]3CN(CC4CCOCC4)CCO[C@@H]3C2)n1	-2.484
Cc1cnn(CCC(=O)Nc2cccnc2N2CCC(CO)CC2)c1	-13.92
CN(Cc1nccs1)c1nc(-c2ccccn2)nc2c1CCNCC2	-16.23
Cc1ccsc1CN(CCCN(C)C)Cc1ccccn1	97.01
Cn1ccc2c(-c3cc(N4CCOCC4)ncn3)ccnc21	96.13

SMILES	Percent Effect [%]
CNC(=O)CCN(C)c1nc(-c2ccncc2)nc2c1CCNC2	97.6
CCCc1nccn1CCn1cnc2ccsc2c1=O	-10.48
CC(C)(C)c1ncc2c(n1)CN(C(=O)c1ccc(-n3cnnn3)cc1)C2	-15.52
CCOc1ccnc(N2CCCN(c3nc(C4CC4)ns3)CC2)n1	-0.1352
Cc1nc(NCc2cccc(F)c2)cc(C2CCNCC2)n1.Cl	92.9
CCn1ncc2c1C(COC)CN(Cc1nccs1)C2 (stereo not given)	93.87
COCCn1cc(NCc2c[nH]nc2C(C)(C)C)cn1	0.5813
Cc1cc(-c2nccn2CCN2CCCCC2CO)oc1C (stereo not given)	12.23
Cc1nn(C)c(C)c1C1CCCN1C(=O)c1nccnc1N (stereo not given)	101
CNS(=O)(=O)c1cccc(C(C)NCc2ccco2)c1 (stereo not given)	-0.2197
CN(CC1CCOCC1)C(=O)NCCCN1CCCCC1	-10.18
COCCN1CC[C@@H]2O[C@@H](COCC(=O)N3CCCC3)CC[C@@H]21.O=C(O)C(F)(F)F	-7.716
CCc1nccn1CCCn1ccnc1-c1[nH]cnc1C	10.91
CN(Cc1ccc(F)cc1F)CC(C)(CO)CO	-8.016
CCOCC1CN(Cc2cccnc2OC)Cc2cnn(C)c21.O=C(O)C(F)(F)F.O=C(O)C(F)(F)F.O=C(O)C(F)(F)F (stereo not given)	2.379
CC(O)(CNC(=O)c1cccnc1-n1cccn1)c1ccco1 (stereo not given)	109
CCOCc1ncn2c1CN(C(=O)Nc1ccc(CC)cc1)CC2	108
CC(=O)N1CCNCC1c1cccc(C(=O)N(C)C)c1 (stereo not given)	-10.2
FC(F)Sc1ccc(NCc2nnc(C3CC3)o2)cc1	-0.3922
CCCn1cc(CN2CCCC2c2nccc(CN(C)C)n2)cn1 (stereo not given)	91.04
OCCCN1CCc2[nH]nc(C(c3ccccc3)c3ccccc3)c2C1	-10.74
